From PubChem BioAssay (EPA / NIEHS) come the findings set out here.

“And” between values parts separate entries of the source, which are not always exact repeats. Equal values may be shown once. Results filed as inconclusive are left out. A structure can be active in one record and inactive in another. The source made the active and inactive calls. Rule for the calls, unless noted: active = hit-call score of the fitted dose curve at least 0.9, where 1 is the maximum; inconclusive = response in the unintended direction; inactive = score below 0.9.

In test [1] the target is human Norepinephrine Transporter (NET), SLC6A2 (gene 6530) (UniProt P23975). Put plainly: NVS_TR_hNET: NovaScreen (NVS) Transporter Assay for human Norepinephrine Transporter (NET) (AID 2283377).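 For AC50: displacement of radioligand from human NET seen as loss of scintillation signal.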 Put shortly:
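Cell-free radioligand binding using CHO-derived membrane protein expressing human NET, read by filter scintillation counting 1 h after dosing; loss of signal vs DMSO. Initial duplicate screen at 25 uM, actives retested in concentration series.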

The target of test [2] is Estrogen receptor beta (Homo sapiens) (UniProt Q92731). Put plainly: OT_ER_ERbERb_1440: Odyssey Thera (OT) 24-hour HEK293T Protein-Complementation Assay for Estrogen Receptor-beta/-beta Homodimer (AID 2283380).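 Note: scored as signal increase over DMSO baseline for both agonists and antagonists.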 Put shortly:
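HEK293T cells stably expressing ER beta LBD (aa 310-547) homodimer fragment-complementation reporter, dosed 24 h. Cells formaldehyde-fixed, Draq5-stained; gain in nuclear (agonist) or nuclear plus cytoplasmic (antagonist) fluorescence versus DMSO read by laser scanning cytometry.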

Test [3] addresses Estrogen receptor (Homo sapiens) (UniProt P03372). Put plainly: OT_ERa_GFPERaERE_0480: Odyssey Thera (OT) 8-hour HeLa Transcription Induction Assay for Estrogen Receptor (AID 2283381; active = hit-call score of the fitted dose curve at least 0.9, where 1 is the maximum; inactive = score below 0.9). Put shortly:
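HeLa cells expressing GFP reporter under estrogen response element, imaged 8 h after dosing. GFP induction quantified by high-content fluorescence microscopy image analysis; gain of signal fitted versus DMSO.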

Test [4] has the same target. Put plainly: OT_ERa_GFPERaERE_0120: Odyssey Thera (OT) 2-hour HeLa Transcription Induction Assay for Estrogen Receptor (AID 2283382). Put shortly:
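HeLa cells were dosed for 2 h, then GFP reporter induction was quantified by fluorescence microscopy with high-content image analysis. Gain of signal fitted against DMSO baseline.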

In test [5] the target is Bile acid receptor (Homo sapiens) (UniProt Q96RI1). Put plainly: OT_FXR_FXRSRC1_0480: Odyssey Thera (OT) 8-hour HEK293T Protein-Complementation Assay for Farnesoid X receptor/SRC-1 Co-activator (AID 2283383). Put shortly:
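HEK293T protein-fragment complementation assay: FXR and SRC-1 coactivator are fused to reporter fragments, and their interaction restores a fluorescent reporter. Readout was taken 8 h after dosing, with gain of signal fit relative to DMSO.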

Test [6] has the same target. Put plainly: OT_FXR_FXRSRC1_1440: Odyssey Thera (OT) 24-hour HEK293T Protein-Complementation Assay for Farnesoid X receptor/SRC-1 Co-activator (AID 2283384). Put shortly: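 HEK293T cells, 24 h after chemical dosing. FXR–SRC-1 coactivator interaction read as fluorescence from protein-fragment complementation of a split reporter. Gain of signal fitted against DMSO baseline.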

Test [7] deals with Agonist Androgen Response Element (ARE), AR (gene 367) (UniProt P10275). Put plainly: OT_AR_ARELUC_AG_1440: Odyssey Thera (OT) 24-hour CHO-K1 Luciferase Assay for Agonist Androgen Response Element (ARE) (AID 2283379). Put shortly:
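CHO-K1 cells carrying an ARE-driven luciferase reporter were exposed to compounds for 24 h. Luminescence was then read after adding a D-luciferin/ATP mix, and activity was scored as a gain in signal over DMSO vehicle.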

Test [8] concerns the target mouse Estrogen Receptor alpha (Era), Esr1 (gene 13982) (UniProt P19785). Description: NVS_NR_mERa: NovaScreen (NVS) Nuclear Receptor Binding Assay for mouse Estrogen Receptor alpha (Era) (AID 2283378).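 Note: hit means loss of bound radioligand signal relative to DMSO.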 Put shortly: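 Filter radiodetection of radioligand displacement from extracted receptor protein, measured 18 h post-dose. Single 25 uM concentration in duplicate initially, with concentration-series follow-up. Binding loss fitted relative to DMSO.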

Test [9] addresses human Dopamine Transporter (DAT), SLC6A3 (gene 6531) (UniProt Q01959). Description: NVS_TR_hDAT: NovaScreen (NVS) Transporter Assay for human Dopamine Transporter (DAT) (AID 2283374).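 Note: activity means loss of bound radioligand signal relative to DMSO.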 Put shortly: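 Cell-free radioligand displacement binding at human DAT, 1 h after dosing, with filtration and scintillation counting. Primary screen in duplicate at 25 uM, actives then in concentration series. Loss of bound signal versus DMSO scored.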

Test [10] deals with Norway rat Vesicular Monoamine Transporter (VMAT2), neurotransmitter transporter, Slc18a2 (gene 25549) (UniProt Q01827). Put plainly: NVS_TR_rVMAT2: NovaScreen (NVS) Transporter Assay for Norway rat Vesicular Monoamine Transporter (VMAT2), neurotransmitter transporter (AID 2283376).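 Note: actives lower the bound radioligand signal below the DMSO level.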 Put shortly:
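Radioligand displacement binding on rat forebrain tissue preparation, filter-based scintillation read-out 1 hour after dosing. Primary screen in duplicate at 25 uM, then concentration series for actives; loss of signal versus DMSO.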

Test [11] concerns the target rat Serotonin Transporter (SERT), Slc6a4 (gene 25553) (UniProt P31652). Put plainly: NVS_TR_rSERT: NovaScreen (NVS) Transporter Assay for rat Serotonin Transporter (SERT) (AID 2283375). Put shortly: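 Radioligand binding with competitive displacement on rat forebrain membrane preparations, counted by filtration and scintillation after 1 h. Primary single-point duplicates at 25 uM; active chemicals followed up in concentration-response. DMSO served as baseline.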

The target of test [12] is Peroxisome proliferator-activated receptor gamma (Homo sapiens) (UniProt P37231). Description: NVS_NR_hPPARg: NovaScreen (NVS) Nuclear Receptor Binding Assay for human Peroxisome Proliferator-activated Receptor gamma (PPARg) (AID 2283370). Put shortly:
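Fluorescence polarization readout of ligand binding to extracted human PPARg, measured at 2 h. Duplicate single-point screen at 25 uM, then concentration-series retesting; activity defined as signal loss versus DMSO.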

Chain of Agonist Androgen Response Element (ARE), AR (gene 367) (P10275 whole entry, looked up): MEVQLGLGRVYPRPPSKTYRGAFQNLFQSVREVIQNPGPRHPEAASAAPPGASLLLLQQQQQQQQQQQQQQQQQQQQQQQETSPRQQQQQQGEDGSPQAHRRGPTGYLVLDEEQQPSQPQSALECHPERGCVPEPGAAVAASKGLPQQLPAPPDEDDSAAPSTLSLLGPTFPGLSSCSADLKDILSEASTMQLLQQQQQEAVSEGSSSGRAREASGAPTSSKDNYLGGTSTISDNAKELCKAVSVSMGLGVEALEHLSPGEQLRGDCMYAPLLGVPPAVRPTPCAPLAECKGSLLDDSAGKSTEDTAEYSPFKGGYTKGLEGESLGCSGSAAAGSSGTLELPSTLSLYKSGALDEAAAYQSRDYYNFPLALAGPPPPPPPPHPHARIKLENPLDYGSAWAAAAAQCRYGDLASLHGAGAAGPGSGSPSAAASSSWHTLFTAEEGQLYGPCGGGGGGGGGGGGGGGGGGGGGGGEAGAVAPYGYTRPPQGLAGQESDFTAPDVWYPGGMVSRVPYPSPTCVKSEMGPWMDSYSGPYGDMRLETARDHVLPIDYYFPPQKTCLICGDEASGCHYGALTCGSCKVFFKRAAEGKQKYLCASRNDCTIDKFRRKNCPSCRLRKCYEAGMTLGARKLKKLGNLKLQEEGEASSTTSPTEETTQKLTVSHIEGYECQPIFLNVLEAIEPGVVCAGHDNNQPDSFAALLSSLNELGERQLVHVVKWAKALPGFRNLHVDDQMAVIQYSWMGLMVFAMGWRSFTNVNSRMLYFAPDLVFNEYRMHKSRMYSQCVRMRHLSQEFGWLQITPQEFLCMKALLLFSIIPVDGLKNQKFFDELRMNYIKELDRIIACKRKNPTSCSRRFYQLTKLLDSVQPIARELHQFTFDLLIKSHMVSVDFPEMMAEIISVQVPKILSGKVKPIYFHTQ
Chain of Estrogen receptor (Homo sapiens) (P03372 whole entry, looked up): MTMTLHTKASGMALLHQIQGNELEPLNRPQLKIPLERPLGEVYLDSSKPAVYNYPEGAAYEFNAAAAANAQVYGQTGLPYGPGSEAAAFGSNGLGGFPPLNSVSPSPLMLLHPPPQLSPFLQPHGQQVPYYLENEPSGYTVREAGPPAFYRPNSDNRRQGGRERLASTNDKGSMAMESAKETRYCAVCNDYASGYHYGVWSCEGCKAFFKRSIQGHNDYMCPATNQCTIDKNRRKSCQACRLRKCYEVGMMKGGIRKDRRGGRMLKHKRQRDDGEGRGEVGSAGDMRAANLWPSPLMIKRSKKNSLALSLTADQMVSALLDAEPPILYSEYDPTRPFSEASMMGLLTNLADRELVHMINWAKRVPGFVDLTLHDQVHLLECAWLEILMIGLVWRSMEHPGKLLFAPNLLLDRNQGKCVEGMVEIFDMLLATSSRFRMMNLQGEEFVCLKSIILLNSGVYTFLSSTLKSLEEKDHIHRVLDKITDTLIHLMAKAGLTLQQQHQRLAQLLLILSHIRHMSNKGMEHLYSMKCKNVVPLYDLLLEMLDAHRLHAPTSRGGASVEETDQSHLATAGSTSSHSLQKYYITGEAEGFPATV
Chain of Estrogen receptor beta (Homo sapiens) (Q92731 whole entry, looked up, the tested form may be a part): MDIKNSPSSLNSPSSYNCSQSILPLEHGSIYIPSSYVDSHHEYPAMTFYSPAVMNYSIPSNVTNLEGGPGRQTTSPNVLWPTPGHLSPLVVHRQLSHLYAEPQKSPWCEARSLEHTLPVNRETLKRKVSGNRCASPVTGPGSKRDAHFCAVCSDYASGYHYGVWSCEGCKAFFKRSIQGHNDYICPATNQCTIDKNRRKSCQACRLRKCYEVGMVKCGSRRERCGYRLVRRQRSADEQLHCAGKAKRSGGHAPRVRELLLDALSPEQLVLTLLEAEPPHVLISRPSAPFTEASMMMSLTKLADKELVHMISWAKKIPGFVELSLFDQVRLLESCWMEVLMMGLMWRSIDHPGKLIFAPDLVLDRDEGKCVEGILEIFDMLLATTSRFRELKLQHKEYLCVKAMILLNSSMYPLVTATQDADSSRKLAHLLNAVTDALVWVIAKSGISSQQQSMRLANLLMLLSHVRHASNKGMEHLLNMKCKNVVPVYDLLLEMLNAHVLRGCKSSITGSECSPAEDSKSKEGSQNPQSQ
Chain of human Norepinephrine Transporter (NET), SLC6A2 (gene 6530) (P23975 whole entry, looked up): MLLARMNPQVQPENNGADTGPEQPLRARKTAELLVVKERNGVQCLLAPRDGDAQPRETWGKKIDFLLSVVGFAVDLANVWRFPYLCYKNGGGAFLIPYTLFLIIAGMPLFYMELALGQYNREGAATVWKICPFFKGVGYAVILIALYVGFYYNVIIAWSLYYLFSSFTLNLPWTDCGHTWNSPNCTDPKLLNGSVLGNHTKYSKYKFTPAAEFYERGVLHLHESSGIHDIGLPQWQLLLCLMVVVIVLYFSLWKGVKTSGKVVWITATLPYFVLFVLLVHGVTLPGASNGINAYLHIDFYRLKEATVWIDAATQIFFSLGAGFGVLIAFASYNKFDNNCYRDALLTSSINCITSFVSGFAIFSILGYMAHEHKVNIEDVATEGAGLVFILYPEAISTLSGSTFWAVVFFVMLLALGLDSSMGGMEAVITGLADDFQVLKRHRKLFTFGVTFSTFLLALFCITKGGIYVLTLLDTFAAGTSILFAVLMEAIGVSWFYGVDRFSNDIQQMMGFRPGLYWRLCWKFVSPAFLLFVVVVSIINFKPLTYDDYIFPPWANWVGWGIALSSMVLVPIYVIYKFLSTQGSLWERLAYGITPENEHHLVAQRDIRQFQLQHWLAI
Chain of Bile acid receptor (Homo sapiens) (Q96RI1 whole entry, looked up, the tested form may be a part): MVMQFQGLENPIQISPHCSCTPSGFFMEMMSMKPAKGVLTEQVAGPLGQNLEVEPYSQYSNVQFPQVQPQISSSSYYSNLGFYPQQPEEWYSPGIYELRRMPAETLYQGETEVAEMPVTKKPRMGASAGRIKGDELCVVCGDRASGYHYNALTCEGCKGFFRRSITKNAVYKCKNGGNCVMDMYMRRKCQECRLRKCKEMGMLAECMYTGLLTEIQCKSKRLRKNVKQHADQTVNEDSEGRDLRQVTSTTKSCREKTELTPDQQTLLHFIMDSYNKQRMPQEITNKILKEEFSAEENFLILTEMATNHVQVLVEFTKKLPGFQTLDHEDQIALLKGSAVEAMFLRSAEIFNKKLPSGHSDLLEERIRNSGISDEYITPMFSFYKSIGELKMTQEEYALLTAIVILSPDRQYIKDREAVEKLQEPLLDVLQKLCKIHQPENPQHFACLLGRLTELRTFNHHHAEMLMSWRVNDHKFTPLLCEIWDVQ
Chain of mouse Estrogen Receptor alpha (Era), Esr1 (gene 13982) (P19785 whole entry, looked up): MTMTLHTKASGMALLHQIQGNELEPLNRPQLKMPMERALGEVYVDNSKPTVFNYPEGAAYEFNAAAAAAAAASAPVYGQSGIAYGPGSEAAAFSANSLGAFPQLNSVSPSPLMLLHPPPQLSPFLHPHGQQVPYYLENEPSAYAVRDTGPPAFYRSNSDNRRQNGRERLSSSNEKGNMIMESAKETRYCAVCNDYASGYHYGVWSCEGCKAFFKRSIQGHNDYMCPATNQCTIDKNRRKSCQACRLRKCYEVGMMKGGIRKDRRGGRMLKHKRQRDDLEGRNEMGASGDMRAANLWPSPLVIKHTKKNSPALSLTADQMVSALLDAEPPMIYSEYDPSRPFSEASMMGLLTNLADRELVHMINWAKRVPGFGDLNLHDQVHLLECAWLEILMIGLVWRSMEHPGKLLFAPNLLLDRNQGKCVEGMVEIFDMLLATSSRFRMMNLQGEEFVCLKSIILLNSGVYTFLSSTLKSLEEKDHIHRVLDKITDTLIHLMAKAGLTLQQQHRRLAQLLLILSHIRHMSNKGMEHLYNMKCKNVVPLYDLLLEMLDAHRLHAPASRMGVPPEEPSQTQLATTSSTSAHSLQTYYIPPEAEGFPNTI
Chain of human Dopamine Transporter (DAT), SLC6A3 (gene 6531) (Q01959 whole entry, looked up): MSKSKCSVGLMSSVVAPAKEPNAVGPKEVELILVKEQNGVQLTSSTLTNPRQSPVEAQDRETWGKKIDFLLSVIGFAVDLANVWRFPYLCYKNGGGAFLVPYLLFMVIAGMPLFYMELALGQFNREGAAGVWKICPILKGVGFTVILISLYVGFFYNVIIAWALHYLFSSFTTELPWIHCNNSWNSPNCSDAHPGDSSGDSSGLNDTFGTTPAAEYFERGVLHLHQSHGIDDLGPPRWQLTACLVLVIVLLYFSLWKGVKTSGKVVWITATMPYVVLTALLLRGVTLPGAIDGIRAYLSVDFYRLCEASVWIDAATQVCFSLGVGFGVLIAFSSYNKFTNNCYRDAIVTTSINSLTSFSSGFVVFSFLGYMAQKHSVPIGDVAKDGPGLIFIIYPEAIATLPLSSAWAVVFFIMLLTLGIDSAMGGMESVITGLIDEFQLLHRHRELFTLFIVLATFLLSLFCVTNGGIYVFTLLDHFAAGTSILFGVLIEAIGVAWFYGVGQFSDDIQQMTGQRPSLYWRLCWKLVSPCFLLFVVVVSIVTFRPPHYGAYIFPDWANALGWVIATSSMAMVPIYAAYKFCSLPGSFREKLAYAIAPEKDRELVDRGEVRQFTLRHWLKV
Chain of Norway rat Vesicular Monoamine Transporter (VMAT2), neurotransmitter transporter, Slc18a2 (gene 25549) (Q01827 whole entry, looked up): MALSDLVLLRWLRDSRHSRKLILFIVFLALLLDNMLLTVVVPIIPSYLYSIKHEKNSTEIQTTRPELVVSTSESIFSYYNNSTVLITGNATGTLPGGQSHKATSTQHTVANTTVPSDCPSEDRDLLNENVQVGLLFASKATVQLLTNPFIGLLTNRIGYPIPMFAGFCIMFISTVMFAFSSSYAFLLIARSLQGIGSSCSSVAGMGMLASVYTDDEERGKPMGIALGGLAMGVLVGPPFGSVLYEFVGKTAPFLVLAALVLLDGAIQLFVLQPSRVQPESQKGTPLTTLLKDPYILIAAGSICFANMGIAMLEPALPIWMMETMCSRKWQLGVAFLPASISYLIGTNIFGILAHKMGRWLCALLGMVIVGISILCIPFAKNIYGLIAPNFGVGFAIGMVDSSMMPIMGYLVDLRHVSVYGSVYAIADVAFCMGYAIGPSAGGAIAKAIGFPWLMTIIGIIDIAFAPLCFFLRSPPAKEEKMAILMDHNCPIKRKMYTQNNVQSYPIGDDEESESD

With `c1ccc(-c2ccccc2)cc1`, the call in [1], in test [2], in [3], in [4] and in test [5] was inactive.

Consider `C1CC2OC2CC1C1CO1` (configuration not stated), for which the compound was called inactive in [2], in [3], in test [4], in [5] and in test [6].

Consider `N#Cc1ccc(N(CC(N)=O)CC(F)(F)F)cc1C(F)(F)F`, for which the compound was classed as inactive in test [2], in test [3], in test [4] and in test [5].

On to `CN(C)CCO`, for which the outcome in test [2], in [3] and in [4] was inactive.

`CCNc1nc(NC(C)C)nc(SC)n1`: the outcome in [7] and in [2] was inactive.

For `O=C(NC(=O)c1c(F)cccc1F)Nc1cc(Cl)c(OC(F)(F)C(F)F)c(Cl)c1`, the result in test [7], in [2], in test [3] and in test [4] was inactive.

Take `Clc1ccc(C(Cl)(Cl)Cl)cc1`: the compound was classed as inactive in [3], in test [4], in [5] and in test [6].

Turning to `CCOCCOC(C)=O`, the result in test [8], in test [3] and in [4] was inactive.

Consider `c1cc2ccc3cccc4ccc(c1)c2c34`, for which the compound was called inactive in test [7], in test [3], in test [4], in [5] and in test [6].

`C=CC(N)=O`: the compound was called inactive in test [3] and in test [4].

For orientation: AC50 means the concentration giving half of the maximal activity seen. Consider `ClC(Cl)=C(c1ccc(Cl)cc1)c1ccc(Cl)cc1`, for which the outcome in [9], in [10], in [8], in [3] and in [4] was inactive. In addition, the concentration at half-maximal activity (AC50) in test [4] is 11.8 µM (active); in test [5], 85 µM (active) and 83.5 µM (active) and 85.1 µM (active); in test [6], 93 µM (active) and 84.9 µM (active) and 88.2 µM (active).

Take `Clc1ccc(Cl)cc1`: the result in [2], in [3] and in test [4] was inactive.

As for `Cc1ccc(O)c(C)c1`, the AC50 in test [1] is 11.5 µM (active). Moreover, the outcome in [2], in test [3] and in [4] was inactive.

For the compound `CCCCCCOC(=O)c1ccccc1C(=O)OCCCCCC`, the result in test [9], in [8], in test [3] and in test [4] was inactive.

As to `Sc1ccccc1`, the outcome in test [3] and in test [4] was inactive.

Take `CCSC(=O)N(CC)C1CCCCC1`: the compound was classed as inactive in test [3], in [4], in test [5] and in test [6].

In the case of `O=C(N[C@H]1CN2CCC1CC2)c1cc2ccoc2cn1`, the values for the AC50 in test [11] and in test [7] were 12.1 µM (active) and 71.8 µM (active), respectively. The outcome in test [2], in [3] and in test [4] was inactive.

Turning to `C=CC(=O)NCNC(=O)C=C`, the call in test [8], in test [2], in [3] and in [4] was inactive.

As to `ClC1=C(Cl)[C@]2(Cl)[C@@H]3[C@H]4C[C@H]([C@@H]5O[C@H]45)[C@@H]3[C@@]1(Cl)C2(Cl)Cl`, the outcome in [8] and in test [3] was inactive.

For the compound `Cc1ccccc1[N+](=O)[O-]`, the compound was called inactive in test [2], in test [3] and in test [4].

In the case of `Cc1ccccc1O`, the compound was called inactive in [2], in test [3] and in test [4].

As for `O=S(=O)(O)C(F)(F)C(F)(F)C(F)(F)C(F)(F)C(F)(F)C(F)(F)F`, the result in test [12], in [3], in [4] and in [6] was inactive.

`O=C(O)C(F)(F)C(F)(F)C(F)(F)C(F)(F)C(F)(F)F`: the compound was classed as inactive in test [2], in test [3] and in [4].

Take `CCOP(=S)(OCC)SCSC(C)(C)C`: the result in test [3] and in test [4] was inactive.

In the case of `CC#Cc1cc(C)nc(Nc2ccccc2)n1`, the compound was classed as inactive in test [1], in test [2], in test [3] and in [4].
